# Measured values from PubChem BioAssay.
# Values joined by “and” are separate entries in the source; they are usually repeats but may differ in a detail not shown here. Identical values can stand only once. Some structures have more than one record in an assay (separate samples or runs), and their calls can disagree. Active and inactive are the calls of the source.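 How the source made its calls, unless noted: active means normalized viability below 100% at a tested concentration; inactive means the rest.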
# Legend:
# [1] = modifiers of HSF1 nuclear foci, imaging, Selleck Cancer Library (AID 1347162; in the data active means plate-normalised HSF1 focus index below about 0.46); conditions: human cells, at 10 µM; SSMD: measured here: HSF1 foci SSMD mean; cell count: measured here: cell number; plate-normalised HSF1 focus index: stronger effect = lower value
# [2] = ovarian cancer cell viability with rucaparib, profiling panel, oncology-focused library, rucaparib conditional (AID 1508598); conditions: patient-derived ovarian cancer cells, CellTiter-Glo viability, 144 h, stronger effect = lower value
# [3] = LFS_MB_P medulloblastoma growth inhibition, cell-based, chromothripsis tumors, cisplatin or BGB combos (AID 1671449; in the data active means inhibition above about 80%;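 further: cells exposed for 96 hours; 0% = vehicle DMSO and 100% = killing by high DMSO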); conditions: LFS_MB_P medulloblastoma cells
# [4] = HDN33 neuroblastoma growth inhibition, cell-based, chromothripsis tumors, cisplatin or BGB combos (AID 1671450; in the data active means inhibition above about 80%;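 further: cells exposed to compound for four days; 0% = vehicle DMSO and 100% = cell killing by high DMSO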); conditions: HDN33 neuroblastoma cells, stronger effect = higher value
# [5] = ICB984 medulloblastoma cell growth inhibition, synergistic combos for chromothripsis tumors, cisplatin or BGB combos (AID 1671451; call rule not given here;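 further: cells exposed for 96 hours before readout; 0% = vehicle DMSO and 100% = killing by high DMSO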); conditions: ICB984 medulloblastoma cells, drug combinations, stronger effect = higher value
# [6] = HTB85 osteosarcoma cell growth inhibition, synergistic combos for chromothripsis tumors, BGB or cisplatin IC20 combos (AID 1671453; in the data active means inhibition above about 80%;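 further: cells exposed for 96 hours before readout; 0% = vehicle DMSO and 100% = high DMSO killing control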); conditions: HTB85 osteosarcoma cells, drug combinations, stronger effect = higher value
# [7] = MDA-MB-436 breast carcinoma cell growth inhibition, synergistic combos for chromothripsis tumors, BGB or cisplatin combos (AID 1671458; call rule not given here;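 further: cells exposed for 96 hours; 0% = vehicle DMSO and 100% = killing by high DMSO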); conditions: MDA-MB-436 breast carcinoma growth inhibition, drug combinations, stronger effect = higher value
# [8] = growth inhibition of BT084 medulloblastoma cells, cell-based, ICGC_MB145, cisplatin and BGB IC40 combos (AID 1671461; in the data active means inhibition above about 80%;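 further: cells exposed to drugs for 96 hours; 0% = vehicle DMSO and 100% = high DMSO full killing control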); conditions: drug combinations, stronger effect = higher value
# [9] = growth inhibition of RCMB18 medulloblastoma cells, cell-based, cisplatin and BGB IC40 combos (AID 1671462; in the data active means inhibition above about 80%;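 further: cells exposed to compound for four days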); conditions: stronger effect = higher value
# [10] = growth inhibition of CRL1545 osteosarcoma cells, cell-based, cisplatin and BGB IC20 combos (AID 1671464; in the data active means inhibition above about 80%;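 further: cells exposed to compound for 96 hours before readout; 0% = vehicle DMSO and 100% = high DMSO killing control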); conditions: stronger effect = higher value
# [11] = measured here: with BGB IC20 combination, at 0.5 µM
# [12] = measured here: with cisplatin IC20 combination, at 0.5 µM
compound,measurement,setting,value
C/C(=C\C(=O)Nc1ccccc1C(=O)O)c1ccc2ccccc2c1,SSMD,[1],2.21 and 1.02
same,cell count,[1],7410 and 6940
same,plate-normalised HSF1 focus index,[1],1.08 (inactive) and 1.06 (inactive)
same,viability,"[2]; at 0.000305 µM, OCI-C5x cells, with rucaparib 10 µM, 100% = cells with rucaparib alone",89.1% (active)
same,viability,"[2]; at 0.000305 µM, OCI-C5x cells, without rucaparib",109% (inactive)
same,viability,"[2]; at 0.000305 µM, OCI-P5x cells, with rucaparib 20 µM, 100% = cells with rucaparib alone",107% (inactive)
same,viability,"[2]; at 0.000305 µM, OCI-P5x cells, without rucaparib",103% (inactive)
same,viability,"[2]; at 0.00122 µM, OCI-C5x cells, with rucaparib 10 µM, 100% = cells with rucaparib alone",102% (inactive)
same,viability,"[2]; at 0.00122 µM, OCI-C5x cells, without rucaparib",107% (inactive)
same,viability,"[2]; at 0.00122 µM, OCI-P5x cells, with rucaparib 20 µM, 100% = cells with rucaparib alone",96.8% (active)
same,viability,"[2]; at 0.00122 µM, OCI-P5x cells, without rucaparib",101% (inactive)
same,viability,"[2]; at 0.00488 µM, OCI-C5x cells, with rucaparib 10 µM, 100% = cells with rucaparib alone",92.9% (active)
same,viability,"[2]; at 0.00488 µM, OCI-C5x cells, without rucaparib",110% (inactive)
same,viability,"[2]; at 0.00488 µM, OCI-P5x cells, with rucaparib 20 µM, 100% = cells with rucaparib alone",112% (inactive)
same,viability,"[2]; at 0.00488 µM, OCI-P5x cells, without rucaparib",103% (inactive)
same,viability,"[2]; at 0.0195 µM, OCI-C5x cells, with rucaparib 10 µM, 100% = cells with rucaparib alone",111% (inactive)
same,viability,"[2]; at 0.0195 µM, OCI-C5x cells, without rucaparib",111% (inactive)
same,viability,"[2]; at 0.0195 µM, OCI-P5x cells, with rucaparib 20 µM, 100% = cells with rucaparib alone",106% (inactive)
same,viability,"[2]; at 0.0195 µM, OCI-P5x cells, without rucaparib",112% (inactive)
same,viability,"[2]; at 0.0781 µM, OCI-C5x cells, with rucaparib 10 µM, 100% = cells with rucaparib alone",95.3% (active)
same,viability,"[2]; at 0.0781 µM, OCI-C5x cells, without rucaparib",104% (inactive)
same,viability,"[2]; at 0.0781 µM, OCI-P5x cells, with rucaparib 20 µM, 100% = cells with rucaparib alone",109% (inactive)
same,viability,"[2]; at 0.0781 µM, OCI-P5x cells, without rucaparib",113% (inactive)
same,viability,"[2]; at 0.313 µM, OCI-C5x cells, with rucaparib 10 µM, 100% = cells with rucaparib alone",94.4% (active)
same,viability,"[2]; at 0.313 µM, OCI-C5x cells, without rucaparib",111% (inactive)
same,viability,"[2]; at 0.313 µM, OCI-P5x cells, with rucaparib 20 µM, 100% = cells with rucaparib alone",109% (inactive)
same,viability,"[2]; at 0.313 µM, OCI-P5x cells, without rucaparib",110% (inactive)
same,viability,"[2]; at 1.25 µM, OCI-C5x cells, with rucaparib 10 µM, 100% = cells with rucaparib alone",95.9% (active)
same,viability,"[2]; at 1.25 µM, OCI-C5x cells, without rucaparib",108% (inactive)
same,viability,"[2]; at 1.25 µM, OCI-P5x cells, with rucaparib 20 µM, 100% = cells with rucaparib alone",116% (inactive)
same,viability,"[2]; at 1.25 µM, OCI-P5x cells, without rucaparib",118% (inactive)
same,viability,"[2]; at 5 µM, OCI-C5x cells, with rucaparib 10 µM, 100% = cells with rucaparib alone",89.8% (active)
same,viability,"[2]; at 5 µM, OCI-C5x cells, without rucaparib",98.2% (active)
same,viability,"[2]; at 5 µM, OCI-P5x cells, with rucaparib 20 µM, 100% = cells with rucaparib alone",119% (inactive)
same,viability,"[2]; at 5 µM, OCI-P5x cells, without rucaparib",117% (inactive)
same,inhibition,"[3]; at 0.5 µM, stronger effect = higher value",102% (active) and -1.28% (inactive)
same,inhibition,"[3]; measured here: combination with BGB IC20, at 0.005 µM",9.03% and -7.31%
same,inhibition,"[3]; measured here: combination with BGB IC40, at 0.005 µM",-18.4% and -24.9%
same,inhibition,"[3]; measured here: combination with BGB IC40, at 0.05 µM",19.3% and -24.1%
same,inhibition,"[3]; measured here: combination with cisplatin, at 0.5 µM, stronger effect = higher value",113% and 3.01%
same,inhibition,"[3]; measured here: combination with cisplatin, at 5 µM, stronger effect = higher value",13.4% and -26.4%
same,inhibition,"[4]; BGB combo, at 5 µM",-23.7% and -49.5%
same,inhibition,[4]; at 0.5 µM,-19.3% (inactive) and -46.7% (inactive)
same,inhibition,"[4]; cisplatin combo, at 5 µM",-7.72% and -22.6%
same,inhibition,[4]; [11],-14.6% and -44.4%
same,inhibition,[4]; [12],-15.2% and -49.7%
same,inhibition,"[4]; single agent, at 5 µM",-14% and -26%
same,inhibition,"[5]; BGB IC20 combo, at 0.005 µM",-36.5% and -10.3%
same,inhibition,"[5]; BGB IC40 combo, at 0.005 µM",5.4% and -31%
same,inhibition,"[5]; BGB IC40 combo, at 0.05 µM",-10.6% and -21.5%
same,inhibition,[5]; at 0.5 µM,-6.99% (inactive) and -24.5% (inactive)
same,inhibition,"[5]; cisplatin combo, at 0.05 µM",-10.6% and -25.9%
same,inhibition,"[5]; cisplatin combo, at 0.5 µM",-7.39% and -29.2%
same,inhibition,"[5]; cisplatin combo, at 5 µM",6.72% and -34%
same,inhibition,"[5]; measured here: 5 uM single agent, at 5 µM",-9.64% and -30.6%
same,inhibition,[6]; at 0.5 µM,-22.4% (inactive) and -26.8% (inactive)
same,inhibition,"[6]; measured here: with BGB IC20, at 0.5 µM",-27.7% and -32.5%
same,inhibition,"[6]; measured here: with BGB IC20, at 5 µM",-14.9% and -24.4%
same,inhibition,"[6]; measured here: with cisplatin IC20, at 0.5 µM",-22.7% and -28.1%
same,inhibition,"[6]; measured here: with cisplatin IC20, at 5 µM",-19.8% and -17.3%
same,inhibition,"[6]; single agent, at 5 µM",-20.6% and -16.3%
same,inhibition,[7]; at 0.5 µM,-3.17% (inactive) and -21% (inactive)
same,inhibition,"[7]; measured here: BGB combination, at 0.5 µM",-3.42% and -32.5%
same,inhibition,"[7]; measured here: BGB combination, at 5 µM",-2.03% and -11.9%
same,inhibition,"[7]; measured here: cisplatin combination, at 0.5 µM",-4.64% and -12.8%
same,inhibition,"[7]; measured here: cisplatin combination, at 5 µM",-4.62% and -6.3%
same,inhibition,[8]; at 0.5 µM,-6.83% (inactive) and -5.19% (inactive)
same,inhibition,"[8]; cisplatin combination, at 0.5 µM",-15% and -25.6%
same,inhibition,"[8]; cisplatin combination, at 5 µM",-24.9% and -2.65%
same,inhibition,"[8]; measured here: BGB IC40 combination 0.05 uM, at 0.05 µM",-17.8% and 7.75%
same,inhibition,"[8]; single agent, at 5 µM",11.2% and -10.1%
same,inhibition,[9]; at 0.5 µM,-1.42% (inactive) and -24.1% (inactive)
same,inhibition,"[9]; cisplatin combo, at 5 µM",5.73% and -10.2%
same,inhibition,"[9]; measured here: BGB IC40 combination, at 0.05 µM",-5.49% and -16.6%
same,inhibition,"[9]; measured here: combination with cisplatin, at 0.5 µM",-31.4% and -50.1%
same,inhibition,"[9]; single agent, at 5 µM",-4.52% and -12.1%
same,inhibition,[10]; at 0.5 µM,-35.2% (inactive) and -65.1% (inactive)
same,inhibition,[10]; [11],-24.4% and -56.6%
same,inhibition,[10]; [12],-40.6% and -72.1%
same,inhibition,"[10]; single agent, at 0.05 µM",-15.5% and -44.7%
same,inhibition,"[10]; single agent, at 5 µM",-12.5% and -53.7%
